PubChem BioAssay (NCI)
About 83,000 compounds went through this panel and 20% of them were active in at least one assay; those are over-represented in the sample as a whole.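 The endpoint reported here, percent growth, reads 100 for growth as untreated, 0 for no net growth and -100 for all cells dead.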 Unmarked numbers belong to inactive results. Active and inactive are the calls of the source. Rule for the calls: active = growth percent below 10; inactive = the rest.

The compounds below were run on A498 renal (assay: NCI-60 one-dose screen, 48 h (100 = growth as untreated, 0 = no growth, -100 = all killed)). Settings: 10 µM unless noted.

Question: How did the growth turn out when CC(=O)OC1/C=C\CC/C=C\C1 (configuration not stated) was run?
Answer: The growth was 86.9%.

Question: With CCCCCCCCC1OC1CCCCCCCC(=O)O (configuration not stated) as the compound, how does the growth read?
Answer: Its growth is 102%.

Question: Which growth does the source give for CCOC1=C(Cl)C(=O)C(OCC)=C(Cl)C1=O here?
Answer: Its growth is 128%.

Question: How did the growth turn out when O=C1C(=O)c2ccccc2C(O)=C1CCCc1ccc(Oc2ccccc2)cc1 was run?
Answer: The growth was 66.1%.

Question: Which growth does the source give for CCN(CC)CCCC(C)Nc1c(C)cnc2cc(Cl)c(C)cc12 (configuration not stated) here?
Answer: Its growth is 83.2%.

Question: Oc1ccc([S+](c2ccc(O)cc2)c2ccc(O)cc2)cc1 was tested. Which growth did it give?
Answer: Its growth is 71.3%.

Question: How did the growth turn out when Cn1c2c(cc(S(=O)(=O)c3ccccc3)c1=O)CCc1c-2cnn1-c1ccc(Cl)cc1 was run?
Answer: The growth was -14.5% (active).

Question: With S=C(N/N=C/c1cc(Cl)cc(Cl)c1)NC12CC3CC(CC(C3)C1)C2 as the compound, how does the growth read?
Answer: Its growth is 57.1%.

Question: How did the growth turn out when CC(=O)c1ccc2c(c1)c1ccccc1n2C was run?
Answer: Its growth is -85.3% (active).

Question: Which growth does the source give for CC1(C)NC(=S)NC1=O here?
Answer: Its growth is 88.3%.

Question: O=C(NC1CCN(Cc2ccccc2)CC1)c1cc(-c2cccnc2)nc2ccc(Cl)cc12 was tested. Which growth did it give?
Answer: Its growth is 67.2%.

Question: Which growth does the source give for O=C(O)CS(=O)c1ccc(Cl)cc1 (configuration not stated) here?
Answer: Its growth is 91.9%.

Question: Which growth does the source give for Cc1ccc(S(=O)(=O)NC(CCC(=O)Nc2ccccc2)C(=O)Nc2ccccc2)cc1 (configuration not stated) here?
Answer: Its growth is -20.7% (active).

Question: Which growth does the source give for COc1ccc(/C=C2\CCCC3=C2N=C2SC=NN2C3c2ccc(OC)c(OC)c2)cc1OC (configuration not stated) here?
Answer: Its growth is 42.8%.

Question: For O=C1C(Br)=CC2C1C1C3CCC3C2(Br)C12OCCO2 (configuration not stated), which growth is on record?
Answer: The growth was 52.4%.

Question: For Oc1ccc(Br)cc1/C=N/NC(=S)NC12CC3CC(CC(C3)C1)C2, which growth is on record?
Answer: The growth was 53.3%.

Question: How did the growth turn out when Cc1ccc([C@@H]2C[C@H](O)Cc3ccccc3N2)s1 was run?
Answer: The growth was 91.2%.

Question: How did the growth turn out when CCCCCCC(C)N(CC(C)(C)O)C(=O)c1ccc([N+](=O)[O-])cc1 (configuration not stated) was run?
Answer: Its growth is 101%.

Question: With CC[n+]1c(C)ccc2cc(C)ccc21 as the compound, how does the growth read?
Answer: The growth was 96.7%.

Question: How did the growth turn out when CCN(CC)CCCNc1c2ccc(Cl)cc2nc2ccc(OC)cc12 was run?
Answer: Its growth is -62.2% (active).

Question: Which growth does the source give for O=C(NCCNCCO)c1cc([N+](=O)[O-])cc([N+](=O)[O-])c1O here?
Answer: Its growth is 106%.

Question: For O=C(/C=C\c1ccc(NCc2ccc(C(=O)O)cc2)cc1)CCl, which growth is on record?
Answer: The growth was 55.6%.

Question: CC1Cc2cc(F)ccc2-n2cccc21 (configuration not stated) was tested. Which growth did it give?
Answer: Its growth is 90.7%.

Question: With Oc1ccc(CN(Cc2ccc(C(F)(F)F)cc2)Cc2ccc(O)c3ncccc23)c2cccnc12 as the compound, how does the growth read?
Answer: Its growth is 41.6%.

Question: Which growth does the source give for CNc1ccc(Nc2ccc(S(=O)(=O)O)cc2)c2c1C(=O)c1ccccc1C2=O here?
Answer: Its growth is 113%.

Question: With CC(=O)Nc1ccc(C(=O)/C=C/c2ccc(N(C)C)cc2)cc1 as the compound, how does the growth read?
Answer: The growth was 104%.

Question: Which growth does the source give for Cc1sc(NC(=O)c2ccc(C(C)(C)C)cc2)c(C(=O)O)c1C here?
Answer: Its growth is 78.6%.

Question: With O=C(CBr)OCc1ccc([N+](=O)[O-])o1 as the compound, how does the growth read?
Answer: Its growth is 117%.

Question: For C=C(C)[C@@H]1CC[C@]2(COC(=O)c3ccccc3C(=O)O)CC[C@]3(C)[C@H](CC[C@@H]4[C@@]5(C)CCCNC(C)(C)[C@@H]5CC[C@]43C)[C@@H]12, which growth is on record?
Answer: The growth was 113%.

Question: COc1ccc(/C=C/C(=O)/C=C/c2cc3ccccc3[nH]c2=O)cc1 was tested. Which growth did it give?
Answer: The growth was 100%.

Question: CC([C@H]1CC=C2C3CCC4=C[C@@H](N(C)C)CC[C@]4(C)C3CC[C@@]21C)N(C)C (some centres not stated) was tested. Which growth did it give?
Answer: The growth was 96.4%.

Question: Which growth does the source give for C=CN(C)S(C)(=O)=O here?
Answer: The growth was 105%.
